From PubChem BioAssay
Activity calls are given as the source filed them.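 How the source made its calls, unless noted: active means inhibition of the reporter signal at or above 50%; inactive means inhibition below 50%.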

What was measured:
[1] = inhibitors of TNFa-induced NFkB p65 translocation, primary screen, imaging, HUVEC, MLSMR starter and 10KST1 sets (AID 438;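 active means inhibition above 20% together with a positive visual image hit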;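 further: compound added about 3h40 before a 20 min TNFalpha stimulation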;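 on inhibition: signal is the nuclear over cytoplasmic p65 intensity ratio per well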); details: HUVEC TNFa-induced p65 nuclear translocation; cell count: measured here: nuclei count (cytotoxicity indicator), at 2.08 µM; inhibition: at 2 µM, stronger effect = higher value, 0% TNFa-plus-vehicle, 100% no-TNFa wells
[2] = reduction of polyQ htt aggregates in cells – imaging, exon1htt(103Q)mCFP cells, high-content imaging, primary screen (AID 483;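 active means visual image review flags a hit and inhibition of aggregation exceeds 20%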;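 further: compound exposure lasted 3 days before fixation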;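 on nuclei count: percent of the per-plate median nuclei count of sample wells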); details: exon1htt(103Q)mCFP cell line, aggregate imaging, at 2 µM; inhibition of aggregation: stronger effect = higher value; nuclei count: measured here: cell count, toxicity
[3] = endothelial E-selectin expression blockers – imaging, HUVEC, immunofluorescence, MLSMR starter and 10KST1 sets, primary screen (AID 487;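 active means visually confirmed hit in the image check and inhibition above 20%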;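 on inhibition: signal is fraction of cell area covered by stained E-selectin grains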;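 on nuclei count: 100% = median nuclei count of all wells on the same plate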); details: HUVEC TNFalpha-induced E-selectin immunofluorescence imaging, at 2 µM; inhibition: stronger effect = higher value; nuclei count: measured here: cell number, toxicity
[4] = biological target: Voltage-gated potassium channel subunit beta-2 (Rattus norvegicus) (UniProt P62483); test: inhibitors of rat Kvbeta2 reductase activity – biochemical, NADPH fluorescence, primary screen (AID 622;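 active means fluorescence slope higher than the sample average by over 3 SD, cut at about -0.22 in these data, passing the limit was not always enough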;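 further: slope of raw intensity against log time taken from 70 to 1610 s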); details: recombinant KvBeta, 4-cyanobenzaldehyde reduction, at 10 µM, stronger effect = higher value
Sequence of Voltage-gated potassium channel subunit beta-2 (Rattus norvegicus) (P62483 whole entry, looked up): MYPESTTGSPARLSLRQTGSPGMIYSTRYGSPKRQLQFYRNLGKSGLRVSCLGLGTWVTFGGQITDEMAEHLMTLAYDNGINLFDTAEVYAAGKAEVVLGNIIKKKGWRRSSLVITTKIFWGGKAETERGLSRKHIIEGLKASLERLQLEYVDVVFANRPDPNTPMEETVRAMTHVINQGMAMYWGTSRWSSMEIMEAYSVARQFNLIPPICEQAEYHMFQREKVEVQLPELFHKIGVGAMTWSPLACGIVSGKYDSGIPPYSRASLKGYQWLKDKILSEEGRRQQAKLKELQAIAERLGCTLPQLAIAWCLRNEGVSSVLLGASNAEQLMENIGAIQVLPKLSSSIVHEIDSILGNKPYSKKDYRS

[5] = biological target: Voltage-gated potassium channel subunit beta-2 (Rattus norvegicus) (UniProt P62483); test: enhancers of rat Kvbeta2 NADPH turnover – biochemical, NADPH fluorescence, primary screen (AID 623;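 active means NADPH fluorescence slope more negative than the mean of all samples by about 3 SD, 99.7% confidence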;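 further: fluorescence intensity change per second fitted from 20 to 320 s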); details: Recombinant KvBeta, NADPH fluorescence decrease slope, 10 min; at 10 µM; stronger effect = lower value
[6] = biological target: Alpha-2C adrenergic receptor (Homo sapiens) (UniProt P18825); test: compounds altering alpha2C-coupled GIRK flux – cell-based, HEK293 alpha2C/GIRK1/2, thallium flux, primary screen (AID 624;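 active means fluorescence slope after compound addition differing from the mean of all screened samples at 99.7% confidence, in either direction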;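 further: slope of fluorescence ratio to pre-addition baseline per second over 15 to 24 s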); details: thallium flux BTC fluorescence, at 10 µM, actives lie on both sides
Sequence of Alpha-2C adrenergic receptor (Homo sapiens) (P18825 whole entry, looked up): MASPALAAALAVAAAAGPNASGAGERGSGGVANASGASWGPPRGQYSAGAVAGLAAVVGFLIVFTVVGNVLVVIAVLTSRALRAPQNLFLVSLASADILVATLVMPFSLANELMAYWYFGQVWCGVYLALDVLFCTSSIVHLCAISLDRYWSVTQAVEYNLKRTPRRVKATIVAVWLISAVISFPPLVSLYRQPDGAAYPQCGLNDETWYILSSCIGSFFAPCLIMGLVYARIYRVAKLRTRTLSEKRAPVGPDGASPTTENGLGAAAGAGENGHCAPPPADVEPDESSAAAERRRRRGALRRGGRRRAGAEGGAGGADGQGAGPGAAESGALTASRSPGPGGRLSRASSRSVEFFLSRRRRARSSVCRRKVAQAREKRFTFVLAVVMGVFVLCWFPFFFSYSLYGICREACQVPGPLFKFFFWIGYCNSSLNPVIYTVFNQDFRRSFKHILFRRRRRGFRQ

[7] = blockers of RIG-like receptor reporter activation – cell-based, Sendai virus stimulus, luciferase, 10K MLSCN set, TLR/RLR signaling modifier project, primary screen (AID 602276;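 active means inhibition at or above 50% at 10 µM; inactive means inhibition below 50%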;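 further: firefly luciferase from ISG56 promoter only with Renilla not read in this screen; 0% = Sendai virus plus DMSO and 100% = medium plus DMSO without virus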); details: HEK293 RL24 IRF3 luciferase reporter, at 10 µM, stronger effect = higher value
[8] = TLR3 IRF3 reporter activation blockers – cell-based, poly I:C stimulus, luciferase, 10K MLSCN set, primary screen (AID 602277); details: HEK293-TLR3 RL24 IRF3 luciferase reporter, at 10 µM, stronger effect = higher value

Compound	cell count [1]	inhibition [1]	inhibition of aggregation [2]	nuclei count [2] [%]	inhibition [3]	nuclei count [3] [%]	fluorescence slope [4]	NADPH fluorescence slope [5]	slope [6]	inhibition [7]	inhibition [8]
C/C(=C\c1ccco1)C1C(C#N)=C(N)OC2=C1C(=O)CC(C)(C)C2 (stereo unspecified)	595	-9.1% (inactive)	11.6% (inactive)	96.3	-87.8% (inactive)	106	-0.303 (inactive)	-6.3e-05 (inactive)	0.00426 (inactive)	15.4% (inactive)	18.7% (inactive)
O=C(c1ccc(COc2c(F)c(F)c(F)c(F)c2F)o1)N1CCOCC1	701	2.8% (inactive)	26.7% (inactive)	79.8	-25% (inactive)	105	-0.58 (inactive)	-3.8e-05 (inactive)	0.0055 (inactive)	10.5% (inactive)	33.9% (inactive)
COc1ccc(NC(=O)CSc2nnc(-c3ccccc3)n2N)cc1	438	0% (inactive)	4.9% (inactive)	103	-13.6% (inactive)	114	-0.38 (inactive)	9.8e-06 (inactive)	0.00577 (inactive)	15.8% (inactive)	24% (inactive)
CCOc1ccc(-c2nnc3sc(-c4c(OC)cccc4OC)nn23)cc1	434	2.8% (inactive)	0.4% (inactive)	102	-65.6% (inactive)	111	-0.609 (inactive)	-3.7e-05 (inactive)	0.00506 (inactive)	10.1% (inactive)	3.17% (inactive)
CC(C)Oc1ccc(N2CC(C(=O)Nc3ccccc3F)CC2=O)cc1 (stereo unspecified)	804	3.6% (inactive)	-2% (inactive)	103	-110% (inactive)	128	-0.438 (inactive)	6.3e-06 (inactive)	0.00384 (inactive)	4.3% (inactive)	37.6% (inactive)
O=C(OC1CCOC1=O)c1ccc(S(=O)(=O)N2CCCCCC2)cc1 (stereo unspecified)	466	1.1% (inactive)	-2.3% (inactive)	92.8	-116% (inactive)	97.1	-0.329 (inactive)	7.8e-06 (inactive)	0.00585 (inactive)	5.47% (inactive)	14.9% (inactive)
CCN1C(=O)CC(C(=O)Nc2ccc(F)cc2)SC1=Nc1ccc2c(c1)OCO2 (stereo unspecified)	551	-28.9% (inactive)	1.1% (inactive)	110	1.8% (inactive)	124	-0.504 (inactive)	-3.2e-05 (inactive)	0.00494 (inactive)	18.1% (inactive)	21.5% (inactive)
Cc1ccc2oc(=O)c3cnn(CC(=O)NCCC(C)C)c3c2c1	618	-3.9% (inactive)	-7.6% (inactive)	124	-31.4% (inactive)	104	-0.602 (inactive)	-2.9e-05 (inactive)	0.0065 (inactive)	7.61% (inactive)	18.2% (inactive)
O=S(=O)(NCC1CCCO1)c1ccc2c(c1)OCCO2 (stereo unspecified)	311	-5.5% (inactive)	-1% (inactive)	122	-67.1% (inactive)	120	-0.469 (inactive)	-9.9e-06 (inactive)	0.00518 (inactive)	6.84% (inactive)	7.25% (inactive)
CC(=O)N(C)C1(c2nnnn2CCOC(=O)Nc2ccc(Cl)cc2)CCCCC1	498	4.3% (inactive)	5.4% (inactive)	107	-33.3% (inactive)	105	-0.398 (inactive)	-3.1e-05 (inactive)	0.00444 (inactive)	1.79% (inactive)	20.6% (inactive)
COc1ccc(S(=O)(=O)N(C)C2CCN(C)CC2)cc1	843	-2.3% (inactive)	-6.3% (inactive)	128	-73.5% (inactive)	114	-0.548 (inactive)	-5.5e-05 (inactive)	0.00699 (inactive)	7.34% (inactive)	43.8% (inactive)
O=C1NC2(Nc3ccccc31)C(=O)Nc1ccccc12 (stereo unspecified)	361	-4.3% (inactive)	6.1% (inactive)	102	-129% (inactive)	106	-0.355 (inactive)	-4.5e-06 (inactive)	0.00484 (inactive)	13.7% (inactive)	37.4% (inactive)
Cn1c(=O)c2c(-c3ccccc3)n(CCCN3CCOCC3)cc2n(C)c1=O	953	7.9% (inactive)	-17.3% (inactive)	108	-6.9% (inactive)	102	-0.574 (inactive)	-2.7e-08 (inactive)	0.00936 (inactive)	-9.43% (inactive)	-18.1% (inactive)
NC(=O)CSc1cn(CCNC(=O)c2cccs2)c2ccccc12	604	-1.4% (inactive)	7% (inactive)	84.8	19% (inactive)	98.2	-0.436 (inactive)	-4.5e-05 (inactive)	0.00564 (inactive)	-2.46% (inactive)	23.4% (inactive)
CCCS(=O)(=O)N1CCN(Cc2ccc(OCc3ccccc3)c(OC)c2)CC1	247	-5% (inactive)	9.9% (inactive)	79.6	-25.9% (inactive)	101	-0.549 (inactive)	-4.2e-05 (inactive)	0.0062 (inactive)	-20.2% (inactive)	-19.3% (inactive)
CC1CC(NC(=O)c2cnc3n(c2=O)CCS3)CC(C)(C)C1 (stereo unspecified)	626	-2.3% (inactive)	-23.1% (inactive)	113	-37.1% (inactive)	112	-0.56 (inactive)	-4.4e-05 (inactive)	0.00953 (inactive)	16.9% (inactive)	38.3% (inactive)
CCN(C(=O)COC(=O)c1cc(C)n(-c2ccc(F)cc2)c1C)C1CCS(=O)(=O)C1 (stereo unspecified)	496	-3.4% (inactive)	-3.9% (inactive)	114	-35.5% (inactive)	115	-0.537 (inactive)	3.5e-06 (inactive)	0.00451 (inactive)	13.2% (inactive)	13% (inactive)
CC1=C(C)CC2C(=O)N(c3cccc4ccccc34)C(=O)C2C1 (stereo unspecified)	705	-2.3% (inactive)	1.2% (inactive)	106	-28.7% (inactive)	106	-0.569 (inactive)	-2.7e-05 (inactive)	0.00739 (inactive)	0.65% (inactive)	28.7% (inactive)
COC(=O)c1ccccc1NC(=O)c1ccc(-c2ccccc2F)o1	516	-5.3% (inactive)	-24.1% (inactive)	111	-37.1% (inactive)	103	-0.469 (inactive)	-1.5e-06 (inactive)	0.00728 (inactive)	19.2% (inactive)	-29.6% (inactive)
CCOC(=O)N1CCN(C(=O)COc2ccc(Br)cc2Cl)CC1	317	2% (inactive)	-6.6% (inactive)	98.4	-27.2% (inactive)	118	-0.445 (inactive)	-5.1e-05 (inactive)	0.00378 (inactive)	6.45% (inactive)	30.7% (inactive)
CCSc1nnc(NC(=O)CSc2nnc(Cc3cccn3C)n2-c2ccc(C)cc2)s1	601	-12.3% (inactive)	-2.6% (inactive)	112	16.8% (inactive)	75.5	-0.596 (inactive)	1.3e-06 (inactive)	0.00655 (inactive)	3.74% (inactive)	10.5% (inactive)
C/C(N)=C(/C#N)C(=O)CSc1nnc(Nc2c(C)cccc2C)s1	354	13.1% (inactive)	8.1% (inactive)	70.3	-30.9% (inactive)	119	-0.586 (inactive)	-5.6e-05 (inactive)	0.00543 (inactive)	6.86% (inactive)	2.86% (inactive)
CC(=O)c1cc(-c2ccc(F)cc2)n(CCC(=O)Nc2cc(C)[nH]n2)c1C	360	0% (inactive)	-4.1% (inactive)	102	0% (inactive)	118	-0.507 (inactive)	-3.1e-05 (inactive)	0.00525 (inactive)	4.04% (inactive)	25.9% (inactive)
CC(=O)c1cccc(NS(=O)(=O)c2ccc3c(c2)oc(=O)n3C)c1	299	-9% (inactive)	0.5% (inactive)	119	-52% (inactive)	117	-0.437 (inactive)	-2.3e-05 (inactive)	0.00511 (inactive)	6.35% (inactive)	2.39% (inactive)
CCOC(=O)CN1C(=O)C(=O)c2cccc(C)c21	651	-4.4% (inactive)	-8.1% (inactive)	119	-62.9% (inactive)	119	-0.601 (inactive)	-4.5e-05 (inactive)	0.00699 (inactive)	15.4% (inactive)	34.9% (inactive)
Cc1cccc(CC(=O)Nc2c3c(nn2-c2cccc(Cl)c2)CS(=O)C3)c1 (stereo unspecified)	394	1% (inactive)	-17.3% (inactive)	106	-27.9% (inactive)	110	-0.57 (inactive)	2.8e-05 (inactive)	0.00504 (inactive)	-10.3% (inactive)	-33.4% (inactive)
